The record followed here is PubChem BioAssay (Tox21).

Molecules are shown by their SMILES. Inconclusive results are not listed. Where a call stands in place of a potency, no number is given. Activity calls are given as the source filed them. The call rests on the fitted dose curve; in most records, active means well fitted cell-killing curve with a large enough effect in the repeat runs; inconclusive means weak or mixed curves, or effect the other way; inactive means no such curve, though single readings can be large or run the other way.
Potency means the concentration at half of the fitted maximal effect.

This assay can be described thus: qHTS assay to identify small molecule antagonists of the thyroid receptor (TR) signaling pathway - cell viability counter screen (AID 743064). Further: nearly all actives have a fitted effect of over 50% in size. To be noted: GH3.TRE-Luc viability, CellTiter-Fluor, 24 h; series mostly up to 70.3 µM. An excerpt: National Center for Advancing Translational Sciences [NCATS]
NIH Chemical Genomics Center [NCGC]
U.S. Environmental Protection Agency [EPA]
National Institutes of Environmental Health Sciences [NIEHS]
National Toxicology Program [NTP]
U.S. Food and Drug Administration [FDA]
Thyroid receptor (TR), a nuclear hormone receptor, plays an important role in development, proliferation, differentiation, metabolism, brain function, and cardiovascular system. […] To profile the Tox21 10K compound library in TR signaling, a cell-based GH3-TRE-Luc assay (GH3.TRE-Luc cell line, developed by the laboratory of Dr. Albertinka J. Murk, Wageningen University) was used to measure the inhibition of TR. GH3 (rat pituitary tumor) cells stably expressing a TR activity sensor consisting of two TR response elements and a luciferase reporter gene. The cytotoxicity of the Tox21 compound library against the GH3.TRE-Luc cell line was tested in parallel by measuring the cell viability using CellTiter-Fluor assay (Promega, Madison, WI) in the same wells.
Tox21 Assay Protocol Summary:
GH3.TRE-Luc cells were dispensed at 1500 cells/4 uL/well into 1536-well white solid bottom plates using a Multidrop Combi dispenser (Thermo Fisher Scientific Inc., Waltham, MA). After the assay plates were incubated at 37 C for 4 hours, 23 nL of library compound or DMSO controls was transferred to the assay plates by a pintool station (Kalypsys, San Diego, CA), followed by addition of 1 ul of T3 (1 nM, final concentration in the wells) to stimulate TR transactivation. The assay plates were incubated at 37 C for 23.5 h, and then 1 uL of CellTiter-Fluor reagent (Promega, Madision, WI) of measuring cytotoxicity was added to each well using a Bioraptr Flying Reagent Dispenser (FRD) workstation (Beckman Coulter, Indianapolis, IN, USA). The plates were incubated at 37C and 5% CO2 for additional 30 min, and fluorescence intensity was measured by a ViewLux plate reader (PerkinElmer, Shelton, CT).
Background: In qHTS, concentration-response curves come from the screen itself.
Take `COC(=O)C(c1ccccc1Cl)N1CCc2sccc2C1` (stereo not given): the Potency entry was “inactive”.
For the molecule `Cc1ccc(O)c(C(=O)c2ccccc2)c1`, the Potency result is “inactive”.
The entry for `O=C(O)Cc1c(Cl)ccc(Cl)c1Cl` is “inactive”.
The entry for `C=CCN1CCc2nc(N)sc2CC1` is “inactive”; for `CC(C)(C)C(=O)NCCCC(=O)O` it is “inactive”; for `C=CCCCCCCCCOC(C)=O` it is “inactive”.
On to `Cc1cccc(N)n1`, for which the Potency result is “inactive”.
As to `CC(CN1CC(=O)NC(=O)C1)N1CC(=O)NC(=O)C1` (stereo not given), the Potency result is “inactive”.
The entry for `C=COCCCCO` is “inactive”.
For `CC(=O)SCC(CC(=O)c1ccc(C)cc1)C(=O)O` (stereo not given), the Potency entry is “inactive”.
The entry for `NC(=O)CC[C@@H](N)C(=O)O` is “inactive”.
The entry for `O=C(O)COc1ccc2ccccc2c1` is “inactive”.
The entry for `CC(O)CCCCn1c(=O)c2c(ncn2C)n(C)c1=O` (stereo not given) is “inactive”; for `COc1cc(NS(=O)(=O)c2ccc(N)cc2)ncn1` it is “inactive”.
As to `COC(=O)/C=C(\C)CCC=C(C)C`, the Potency entry was “inactive”.
`CN(C)CCc1c[nH]c2ccc(C[C@H]3COC(=O)N3)cc12`: the Potency result is “inactive”.
The entry for `BrCCOc1ccccc1` is “inactive”.
The entry for `O=C(OOC(=O)c1ccccc1)c1ccccc1` is “inactive”.
`O=Cc1ccccc1S(=O)(=O)O`: the Potency result is “inactive”.
The entry for `CCc1ccc(CC)cc1` is “inactive”.
For the molecule `O=Cc1ccc(C(=O)O)cc1`, the Potency entry was “inactive”.
The entry for `CCCCc1ccc(Cl)cc1` is “inactive”; for `CCCCCCCCOCCC#N` it is “inactive”.
The entry for `C[Si](C)(C)O[Si](O)(O)O` is “inactive”; for `CCO/C=C1\N=C(c2ccccc2)OC1=O` it is 68.3 µM (active); for `COC(=O)N/N=C/c1c[n+]([O-])c2ccccc2[n+]1[O-]` it is “inactive”.
For `COc1cnc(NS(=O)(=O)c2ccc(N)cc2)nc1`, the Potency entry is “inactive”.
The entry for `CC(=O)OC1CCC(C(C)(C)C)CC1` (stereo not given) is “inactive”; for `CCCCCCCCCCCC(C)=O` it is “inactive”; for `CC1(C)S[C@@H]2[C@H](NC(=O)Cc3ccccc3)C(=O)N2[C@H]1C(=O)O` (tested in a mixture with another compound) it is “inactive”.
The entry for `CC(CC(=O)Cl)CC(C)(C)C` (stereo not given) is “inactive”; for `N[C@H]1C(O)O[C@H](CO)[C@@H](O)[C@@H]1O` (stereo not given in full) it is “inactive”.
`Clc1cc(Cl)c(Cl)c(Cl)c1Cl`: the Potency entry is “inactive”.
The entry for `O=C(O)P(=O)(O)O` is “inactive”; for `CC/C=C\CCOC(=O)c1ccccc1` it is “inactive”.
As for `Nc1ccc(C(=O)NCC(=O)O)cc1`, the Potency entry is “inactive”.
Turning to `Cc1ccc(S(=O)(=O)NC(=O)NN2CC3CCCC3C2)cc1` (stereo not given), the Potency result was “inactive”.
Consider `NCC1CCC(C(=O)Oc2ccc(CCC(=O)O)cc2)CC1` (stereo not given), for which the Potency result is “inactive”.
The entry for `CCCCCC(=O)CC` is “inactive”; for `CCCc1ccc(O)c(OC)c1` it is “inactive”.
